Inconclusive results are not listed. Active and inactive are the calls of the source. Calls come from the whole dose curve; as a rule, active = well fitted inhibition curve with a large enough effect; inconclusive = small, poorly fitted or top-dose-only effect; inactive = flat fitted curve, though single readings scatter.

The test relates to CRL-7250. Kind of test: qHTS assay to identify novel small-molecules to repurpose for Merkel cell carcinoma treatment (AID 1296009). Note: nearly all actives have a fitted effect of over 60% in size. Particulars: MCC and control cell lines, CellTiter-Glo viability, 72 h; series mostly up to 44.8 µM. In short, it runs like this:
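Cell viability measured by CellTiter-Glo following 72 hr compound treatment at 37 degree celsius, with NPC and MIPE libraries tested in 8- and 11-point concentration series.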
A general note: In qHTS, concentration-response curves come from the screen itself.
Regarding `CC(CN(C)C)CN1c2ccccc2CCc2ccccc21` (stereo not given), the outcome was inactive.
For `CCN(CCO)CCCC(C)Nc1ccnc2cc(Cl)ccc12` (stereo not given), the outcome was “inactive [at 4.96 µM]”.
Next, `CC1(C)S[C@@H]2[C@H](NC(=O)Cc3ccccc3)C(=O)N2[C@H]1C(=O)O` (tested in a mixture with another compound): “inactive”; `COc1cc(Cc2cnc(N)nc2N)cc(OC)c1OC`: “inactive”; `O=C(c1ccc(OCCN2CCCCC2)cc1)c1c(-c2ccc(O)cc2)sc2cc(O)ccc12`: “inactive”.

The values above are taken from PubChem BioAssay (NCATS).
